# Laboratory results from article PMC11006913.
# Positions count from the first letter of the chain named.
# Key:
# Assay in all cases: PBM; 200 nM protein, PBS
# Details in all cases: dsDNA, one strand shown
# [1] = target: HOXB4 (Homo sapiens, UniProt P17483 148-234)
# [2] = target: SHOX (Homo sapiens, UniProt O15266 103-189)
# [3] = target: HOXB4 (Homo sapiens, UniProt P17483 148-234, V174I)
# [4] = target: SHOX (Homo sapiens, UniProt O15266 103-189, R173C)
# [5] = target: T1, NKX2-6 (Homo sapiens, UniProt A6NCS4 118-204)
# T1 sequence: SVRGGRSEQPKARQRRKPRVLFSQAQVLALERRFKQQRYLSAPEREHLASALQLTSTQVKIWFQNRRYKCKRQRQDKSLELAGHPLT
# [6] = target: T2, NKX2-6 (Homo sapiens, UniProt A6NCS4 118-204, F151L)
# T2 sequence: T1 sequence with F34L
# [7] = target: HOXD13 (Homo sapiens, UniProt P35453 263-343, T313R)
# Sequence of HOXD13 (Homo sapiens, UniProt P35453 263-343, T313R) (P35453 263-343 T313R): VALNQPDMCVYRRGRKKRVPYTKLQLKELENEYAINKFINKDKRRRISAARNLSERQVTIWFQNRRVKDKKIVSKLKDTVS
# [8] = target: HOXD13 (Homo sapiens, UniProt P35453 263-343)
# Sequence of HOXD13 (Homo sapiens, UniProt P35453 263-343) (P35453 263-343): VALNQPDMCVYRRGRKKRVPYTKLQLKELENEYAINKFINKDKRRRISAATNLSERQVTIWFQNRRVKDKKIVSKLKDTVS
# [9] = target: HOXD13 (Homo sapiens, UniProt P35453 263-343, T313A)
# Sequence of HOXD13 (Homo sapiens, UniProt P35453 263-343, T313A) (P35453 263-343 T313A): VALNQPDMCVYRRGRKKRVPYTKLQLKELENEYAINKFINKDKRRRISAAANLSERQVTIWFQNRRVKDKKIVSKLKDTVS
# [10] = target: HESX1 (Homo sapiens, UniProt Q9UBX0 95-180, R165K)
# Sequence of HESX1 (Homo sapiens, UniProt Q9UBX0 95-180, R165K) (Q9UBX0 95-180 R165K): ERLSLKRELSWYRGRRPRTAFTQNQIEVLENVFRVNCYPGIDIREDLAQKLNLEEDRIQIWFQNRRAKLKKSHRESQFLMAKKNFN
# [11] = target: HESX1 (Homo sapiens, UniProt Q9UBX0 95-180)
# Sequence of HESX1 (Homo sapiens, UniProt Q9UBX0 95-180) (Q9UBX0 95-180): as the sequence (Q9UBX0 95-180 R165K) above, with K71R counted along it
# [12] = target: HESX1 (Homo sapiens, UniProt Q9UBX0 95-180, P111T)
# Sequence of HESX1 (Homo sapiens, UniProt Q9UBX0 95-180, P111T) (Q9UBX0 95-180 P111T): as the sequence (Q9UBX0 95-180 R165K) above, with P17T, K71R counted along it
# [13] = target: CRX (Homo sapiens, UniProt O43186 26-111)
# Sequence of CRX (Homo sapiens, UniProt O43186 26-111) (O43186 26-111): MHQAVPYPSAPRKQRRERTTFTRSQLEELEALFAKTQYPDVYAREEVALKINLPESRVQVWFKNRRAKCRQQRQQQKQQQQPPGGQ
# [14] = target: HOXA4 (Homo sapiens, UniProt Q00056 201-287, W262R)
# Sequence of HOXA4 (Homo sapiens, UniProt Q00056 201-287, W262R) (Q00056 201-287 W262R): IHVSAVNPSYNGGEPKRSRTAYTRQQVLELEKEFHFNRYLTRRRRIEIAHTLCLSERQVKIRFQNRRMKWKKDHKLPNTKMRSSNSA
# [15] = target: HOXA2 (Homo sapiens, UniProt O43364 129-215, R185T)
# Sequence of HOXA2 (Homo sapiens, UniProt O43364 129-215, R185T) (O43364 129-215 R185T): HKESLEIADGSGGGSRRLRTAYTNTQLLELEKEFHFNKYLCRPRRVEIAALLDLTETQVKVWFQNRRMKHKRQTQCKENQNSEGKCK
# [16] = target: HOXA4 (Homo sapiens, UniProt Q00056 201-287, R217L)
# Sequence of HOXA4 (Homo sapiens, UniProt Q00056 201-287, R217L) (Q00056 201-287 R217L): as the sequence (Q00056 201-287 W262R) above, with R17L, R62W counted along it
# [17] = target: CRX (Homo sapiens, UniProt O43186 26-111, E42D)
# Sequence of CRX (Homo sapiens, UniProt O43186 26-111, E42D) (O43186 26-111 E42D): as the sequence (O43186 26-111) above, with E17D counted along it
# [18] = target: HOXA2 (Homo sapiens, UniProt O43364 129-215, R185K)
# Sequence of HOXA2 (Homo sapiens, UniProt O43364 129-215, R185K) (O43364 129-215 R185K): as the sequence (O43364 129-215 R185T) above, with T57K counted along it
# [19] = target: HOXA4 (Homo sapiens, UniProt Q00056 201-287)
# Sequence of HOXA4 (Homo sapiens, UniProt Q00056 201-287) (Q00056 201-287): as the sequence (Q00056 201-287 W262R) above, with R62W counted along it
# [20] = target: VAX1 (Homo sapiens, UniProt Q5SQQ9 86-172)
# Sequence of VAX1 (Homo sapiens, UniProt Q5SQQ9 86-172) (Q5SQQ9 86-172): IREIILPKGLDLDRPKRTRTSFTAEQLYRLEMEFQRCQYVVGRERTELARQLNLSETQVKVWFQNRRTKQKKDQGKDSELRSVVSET
# [21] = target: VAX1 (Homo sapiens, UniProt Q5SQQ9 86-172, T142I)
# Sequence of VAX1 (Homo sapiens, UniProt Q5SQQ9 86-172, T142I) (Q5SQQ9 86-172 T142I): as the sequence (Q5SQQ9 86-172) above, with T57I counted along it
# [22] = target: HOXA2 (Homo sapiens, UniProt O43364 129-215, Y150S)
# Sequence of HOXA2 (Homo sapiens, UniProt O43364 129-215, Y150S) (O43364 129-215 Y150S): as the sequence (O43364 129-215 R185T) above, with Y22S, T57R counted along it
# [23] = target: CRX (Homo sapiens, UniProt O43186 26-111, R41L)
# Sequence of CRX (Homo sapiens, UniProt O43186 26-111, R41L) (O43186 26-111 R41L): as the sequence (O43186 26-111) above, with R16L counted along it
# [24] = target: HOXA4 (Homo sapiens, UniProt Q00056 201-287, W262F)
# Sequence of HOXA4 (Homo sapiens, UniProt Q00056 201-287, W262F) (Q00056 201-287 W262F): as the sequence (Q00056 201-287 W262R) above, with R62F counted along it
# [25] = target: HOXA2 (Homo sapiens, UniProt O43364 129-215)
# Sequence of HOXA2 (Homo sapiens, UniProt O43364 129-215) (O43364 129-215): as the sequence (O43364 129-215 R185T) above, with T57R counted along it
# [26] = target: VAX1 (Homo sapiens, UniProt Q5SQQ9 86-172, K157R)
# Sequence of VAX1 (Homo sapiens, UniProt Q5SQQ9 86-172, K157R) (Q5SQQ9 86-172 K157R): as the sequence (Q5SQQ9 86-172) above, with K72R counted along it
# [27] = target: HESX1 (Homo sapiens, UniProt Q9UBX0 95-180, R109Q)
# Sequence of HESX1 (Homo sapiens, UniProt Q9UBX0 95-180, R109Q) (Q9UBX0 95-180 R109Q): as the sequence (Q9UBX0 95-180 R165K) above, with R15Q, K71R counted along it
# [28] = target: HESX1 (Homo sapiens, UniProt Q9UBX0 95-180, F115L)
# Sequence of HESX1 (Homo sapiens, UniProt Q9UBX0 95-180, F115L) (Q9UBX0 95-180 F115L): as the sequence (Q9UBX0 95-180 R165K) above, with F21L, K71R counted along it
# Sequence of HOXB4 (Homo sapiens, UniProt P17483 148-234, V174I) (P17483 148-234 V174I): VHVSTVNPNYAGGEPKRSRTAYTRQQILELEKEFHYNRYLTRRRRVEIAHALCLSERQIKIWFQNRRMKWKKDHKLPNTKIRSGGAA
# Sequence of HOXB4 (Homo sapiens, UniProt P17483 148-234) (P17483 148-234): as the sequence (P17483 148-234 V174I) above, with I27V counted along it
# Sequence of SHOX (Homo sapiens, UniProt O15266 103-189) (O15266 103-189): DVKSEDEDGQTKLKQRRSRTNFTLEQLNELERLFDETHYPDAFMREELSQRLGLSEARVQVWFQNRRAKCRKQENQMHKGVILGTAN
# Sequence of SHOX (Homo sapiens, UniProt O15266 103-189, R173C) (O15266 103-189 R173C): as the sequence (O15266 103-189) above, with R71C counted along it
sequence,measurement,setting,value
CGGCGAGC,binding signal,[1],"7.79 upbm affinity estimate (log intensity, higher = more binding, comparable within an allelic series)"
same,binding signal,[2],"7.05 upbm affinity estimate (log intensity, higher = more binding, comparable within an allelic series)"
same,binding signal,[3],"7.74 upbm affinity estimate (log intensity, higher = more binding, comparable within an allelic series)"
same,binding signal,[4],"7.11 upbm affinity estimate (log intensity, higher = more binding, comparable within an allelic series)"
GACTCGGC,binding signal,[1],"7.87 upbm affinity estimate (log intensity, higher = more binding, comparable within an allelic series)"
same,binding signal,[2],"7.16 upbm affinity estimate (log intensity, higher = more binding, comparable within an allelic series)"
same,binding signal,[3],"7.65 upbm affinity estimate (log intensity, higher = more binding, comparable within an allelic series)"
same,binding signal,[5],"9.17 upbm affinity estimate (log intensity, higher = more binding, comparable within an allelic series)"
same,binding signal,[4],"7.19 upbm affinity estimate (log intensity, higher = more binding, comparable within an allelic series)"
same,binding signal,[6],"9.23 upbm affinity estimate (log intensity, higher = more binding, comparable within an allelic series)"
CCGCAAGG,binding signal,[1],"7.78 upbm affinity estimate (log intensity, higher = more binding, comparable within an allelic series)"
same,binding signal,[2],"7.17 upbm affinity estimate (log intensity, higher = more binding, comparable within an allelic series)"
same,binding signal,[3],"7.66 upbm affinity estimate (log intensity, higher = more binding, comparable within an allelic series)"
same,binding signal,[7],"9.53 upbm affinity estimate (log intensity, higher = more binding, comparable within an allelic series)"
same,binding signal,[4],"7.2 upbm affinity estimate (log intensity, higher = more binding, comparable within an allelic series)"
same,binding signal,[8],"9.5 upbm affinity estimate (log intensity, higher = more binding, comparable within an allelic series)"
same,binding signal,[9],"9.67 upbm affinity estimate (log intensity, higher = more binding, comparable within an allelic series)"
ATTCATAA,binding signal,[10],"7.97 upbm affinity estimate (log intensity, higher = more binding, comparable within an allelic series)"
same,binding signal,[11],"8.03 upbm affinity estimate (log intensity, higher = more binding, comparable within an allelic series)"
same,binding signal,[12],"7.62 upbm affinity estimate (log intensity, higher = more binding, comparable within an allelic series)"
CGATATTA,binding signal,[10],"8.16 upbm affinity estimate (log intensity, higher = more binding, comparable within an allelic series)"
same,binding signal,[11],"8.27 upbm affinity estimate (log intensity, higher = more binding, comparable within an allelic series)"
same,binding signal,[12],"7.74 upbm affinity estimate (log intensity, higher = more binding, comparable within an allelic series)"
ATTGAACC,binding signal,[10],"7.56 upbm affinity estimate (log intensity, higher = more binding, comparable within an allelic series)"
same,binding signal,[11],"7.77 upbm affinity estimate (log intensity, higher = more binding, comparable within an allelic series)"
same,binding signal,[12],"7.33 upbm affinity estimate (log intensity, higher = more binding, comparable within an allelic series)"
GATCATTA,binding signal,[1],"13.4 upbm affinity estimate (log intensity, higher = more binding, comparable within an allelic series)"
same,binding signal,[13],"10.8 upbm affinity estimate (log intensity, higher = more binding, comparable within an allelic series)"
same,binding signal,[14],"10.5 upbm affinity estimate (log intensity, higher = more binding, comparable within an allelic series)"
same,binding signal,[15],"12.5 upbm affinity estimate (log intensity, higher = more binding, comparable within an allelic series)"
same,binding signal,[16],"12.4 upbm affinity estimate (log intensity, higher = more binding, comparable within an allelic series)"
same,binding signal,[3],"14.1 upbm affinity estimate (log intensity, higher = more binding, comparable within an allelic series)"
same,binding signal,[17],"10.7 upbm affinity estimate (log intensity, higher = more binding, comparable within an allelic series)"
same,binding signal,[18],"13.3 upbm affinity estimate (log intensity, higher = more binding, comparable within an allelic series)"
same,binding signal,[19],"14.1 upbm affinity estimate (log intensity, higher = more binding, comparable within an allelic series)"
same,binding signal,[20],"13 upbm affinity estimate (log intensity, higher = more binding, comparable within an allelic series)"
same,binding signal,[21],"13.1 upbm affinity estimate (log intensity, higher = more binding, comparable within an allelic series)"
same,binding signal,[22],"10.9 upbm affinity estimate (log intensity, higher = more binding, comparable within an allelic series)"
same,binding signal,[23],"10.4 upbm affinity estimate (log intensity, higher = more binding, comparable within an allelic series)"
same,binding signal,[24],"11.9 upbm affinity estimate (log intensity, higher = more binding, comparable within an allelic series)"
same,binding signal,[25],"12.6 upbm affinity estimate (log intensity, higher = more binding, comparable within an allelic series)"
same,binding signal,[26],"13 upbm affinity estimate (log intensity, higher = more binding, comparable within an allelic series)"
CGCTCCTC,binding signal,[10],"6.29 upbm affinity estimate (log intensity, higher = more binding, comparable within an allelic series)"
same,binding signal,[11],"6.25 upbm affinity estimate (log intensity, higher = more binding, comparable within an allelic series)"
same,binding signal,[27],"6.53 upbm affinity estimate (log intensity, higher = more binding, comparable within an allelic series)"
same,binding signal,[12],"6.33 upbm affinity estimate (log intensity, higher = more binding, comparable within an allelic series)"
same,binding signal,[28],"6.5 upbm affinity estimate (log intensity, higher = more binding, comparable within an allelic series)"
